HT1080 IDH1KD tx: qHTS for induction of synthetic lethality in tumor cells producing 2HG: qHTS for the HT-1080-IDH1KD cell line | HT-1080 IDH1 knockdown viability, ATP luminescence, 48 h | Potency, µM (top dose mostly 46.1 µM), for inactives: at the top dose activity, negative = toxicity, hits mostly cytotoxic | hit rate 2% among 360,000 | AID 686971, 2013;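 also: potency is read from the fitted curve at half-maximal effect; 0% = DMSO wells and -100% = cell-free medium wells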
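Using the IDH1-knockdown HT-1080 line run in the same batch and compound series as the NT line, viability after 48 h at 37 °C was determined by CellTiter-Glo luminescence and expressed as % activity.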
HT1080NT lethal: qHTS for induction of synthetic lethality in tumor cells producing 2HG: qHTS for the HT-1080-NT fibrosarcoma cell line. hit rate 1.6% among 360,000. Potency, µM (series often up to 46.1 µM), for inactives: at the highest dose activity, negative = less viability, most hits filed as cytotoxic. HT-1080-NT fibrosarcoma viability, CellTiter-Glo ATP luminescence, 48 h. AID 686970, 2013;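 also: NT is the 2HG producing partner of a matched IDH1 knockdown line; potency is read from the fitted curve at half-maximal effect; 0% = DMSO-treated cells and -100% = media-only wells without cells; nearly all actives have a fitted effect of over 55% in size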
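Toxicity toward the 2HG-producing NT line was scored as %Activity, normalised to DMSO and no-cell wells, from CellTiter-Glo luminescence after 48 hours' treatment.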
IL-1B inflam inh: qHTS for Inhibitors of Inflammasome Signaling: IL-1-beta AlphaLISA Primary Screen. hit rate 4.7% among 360,000. activity change, % at 57.5 µM. THP-1 LPS/ATP IL-1B secretion, AlphaLISA, 16 h; active compounds read low; in the data active = activity change below about -50%; inconclusive = mostly about -30% to -49%
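Secreted IL-1B measured by AlphaLISA bead assay after 16 h compound exposure of THP-1 cells; compounds (final up to 57.5 uM) added 1 h before LPS (250 ng/mL) and ATP (1.25 mM) stimulation; lower signal means less secretion.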
KB-V1 cytotox: qHTS assay for MDR1-selective chemotherapeutics: Primary screen using the drug-selected MDR subline cells KB-V1; Potency, µM (top dose mostly 46.1 µM), hits mostly cytotoxic; hit rate 3.4% among 400,000; KB-V1 MDR cells viability, CellTiter-Glo, 72 h; also: potency is read from the fitted curve at half-maximal effect; nearly all actives have a fitted effect of over 60% in size
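In this primary screen, KB-V1 cells overexpressing P-gp are incubated with library compounds (lowest to highest concentration) for 72 h at 37 degrees C before a luminescent ATP viability read.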
KB-3-1 cytotox: qHTS assay for MDR1-selective chemotherapeutics: Primary screen using the parental adenocarcinoma cell KB-3-1; KB-3-1 viability, CellTiter-Glo ATP luminescence, 72 h; Potency, µM (highest dose often 46.1 µM), usual class: cytotoxic; hit rate 1.4% among 400,000; AID 1347075, 2019; also: potency is read from the fitted curve at half-maximal effect; nearly all actives have a fitted effect of over 60% in size
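KB-3-1 cells, DMEM (no phenol red) + 10% FBS; compound by pin transfer, 72 h, 37 °C. Readout: CellTiter-Glo luminescence after 10 min. Data normalized, curve-fitted.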
An asterisk follows results filed as active; i = inactive; ? = inconclusive; . = no result shown; [ ] = another dose, or the depositor's remark. Hits are enriched below; roughly 8.8% of the tested compounds scored in any of these assays. Unless noted, calls follow the shape of the dose curve; as a rule, active = well fitted curve in the direction sought with a large enough effect; inconclusive = small, poorly fitted or top-dose-only effect, or another doubt; inactive = no such curve, though single readings can be large; an effect the other way counts as inactive or inconclusive. Unless noted, % is scaled to controls: 0 for no effect and ±100 for the full control effect.

SMILES | HT1080 IDH1KD tx | HT1080NT lethal | IL-1B inflam inh | KB-V1 cytotox | KB-3-1 cytotox
COc1cc(/C=C2/C(=O)NN(c3ccc(C)c(Cl)c3)C2=O)cc([N+](=O)[O-])c1O | -1% | -10% | -9 | i | i
O=C(C1CCCN(c2ncnc3c2nc2n3CCCCC2)C1)N1CCN(c2cccc(Cl)c2)CC1 (stereo not drawn) | ? | ? | ? | 23µM* | ?
CCCOc1ccc(-c2nc(C#N)c(N3CCC(C(N)=O)CC3)o2)cc1 | ? | ? | ? | 23µM* | i
O=[N+]([O-])c1cc(Cl)ccc1N1CCN(c2cccc(C(F)(F)F)c2)CC1 | 0% | 2% | ? | ? | i
Cc1ccc(C(=O)N2NC(c3ccc(F)cc3)C3C(=O)N(c4ccc(C)c(C)c4)C(=O)C32)cc1 (stereo not drawn) | -2% | 0% | 3 | i | i
CC(C)(O)C#Cc1ccc(CN2CCCC(CO)(Cc3cccc(Cl)c3)C2)cc1 (stereo not drawn) | -24% | -24% | -3 | i | i
O=C(/C=C/c1ccc(F)cc1)NC(=S)Nc1ccccc1C(=O)NC1CCCCC1 | 4% | 2% | -2 | 16µM* | i
CCC(=O)NC1=C(NC(C)c2ccccc2)C(=O)c2ccccc2C1=O (stereo not drawn) | -1% | -9% | 18 | ? | i
O=C(c1cnc(N2CCN(c3ncccn3)CC2)c2ccccc12)N1CCN(c2ccccn2)CC1 | -16% | -21% | -66* | 21µM* | i
Cc1ccc(S(=O)(=O)n2ccc3c2CCCC3=O)cc1 | 0% | 8% | -30 | i | i
Cc1cccc(C(=O)Nc2cccc(C(=O)N/N=C/c3ccc4c(c3)OCO4)c2)c1 | ? | 18µM* | 17 | i | 13µM*
COc1ccc(-c2nn3c(-c4cc(-c5ccccc5)n[nH]4)nnc3s2)cc1OC | . | . | . | i | i
CC(C)c1ccc(CNCc2ccccc2)cc1 | -1% | 2% | -51* | i | i
Cc1ccc(S(=O)(=O)N2CCCC2CNC(=O)C(=O)NCc2cccs2)cc1 (stereo not drawn) | -9% | -1% | 10 | 13µM* | ?
CC(C)(C)c1cc(C(=S)N2CCN(CCO)CC2)cc(C(C)(C)C)c1O | 27% | -3% | -2 | i | i
Fc1cccc(CN2CCN(c3nc4nonc4nc3NC3CC3)CC2)c1 | 3% | 7% | 12 | i | i
CCc1nc2ccccc2n1CCc1ccccc1 | -1% | 11% | -8 | i | i
COc1cccc(Cn2c(Cn3c(-c4cnccn4)nc4ccccc43)nc3ccccc32)c1 | -28% | 2% | 0 | ? | i
COc1ccccc1NC(=O)COc1ccc(Br)cc1CNC1CCCC1 | ? | -21% | -86* | ? | i
O=[N+]([O-])CC(c1ccccc1)c1c[nH]c2ccccc12 (stereo not drawn) | 15µM* | ? | 5 | ? | 16µM*
O=C(CSc1nccn1Cc1ccc(F)cc1)Nc1nc2ccccc2s1 | . | . | . | i | i
COc1ccc(Cl)cc1NC(=O)CN1CCC(n2nnc3cc(C)ccc32)CC1 | ? | -16% | 9 | i | i
O=C(CSc1ccc2nnc(-c3cccc(F)c3)n2n1)NCc1ccco1 | 2% | 6% | 6 | 16µM* | i
C/C(=N\NC(=O)c1ccc(NS(=O)(=O)c2cccs2)cc1)c1ccc(O)cc1O | 23µM* | ? | 165 | i | ?
O=C(c1ccc(Cl)cc1)N1CCC(O)(CSc2ccccc2)CC1 | -3% | -14% | 25 | i | i
SMILES | HT1080 IDH1KD tx | HT1080NT lethal | IL-1B inflam inh | KB-V1 cytotox | KB-3-1 cytotox
Fc1ccc2[nH]c3c(NCc4ccccc4)ncnc3c2c1 | ? | ? | -86* | i | ?
Cc1ccc(OCCCN2CCC(C(O)(c3ccccc3)c3ccccc3)CC2)cc1 | 18µM* | ? | -52* | 21µM* | ?
Cc1ccc(-c2c(CC(=O)O)c(C)nc3sc4c(c23)CCCC4)cc1 | 3% | 0% | 14 | i | i
Cc1ccc(S(=O)(=O)N/N=C\c2ccc([N+](=O)[O-])o2)cc1 | -27% | 4% | -60* | i | i
CCn1c(=O)c(C(=O)CN(C)Cc2ccc(F)cc2)c(N)n(Cc2ccccc2)c1=O | -17% | -22% | -63* | ? | i
CCN(CC)S(=O)(=O)c1cccc(NC(=O)c2ccc(-n3nc(C)cc3C)cc2)c1 | 0% | -6% | ? | 2.9µM* | ?
CCOC(=O)Cc1csc(NC(=O)Cn2cnc3c2c(=O)n(C)c(=O)n3C)n1 | 0% | 9% | 13 | i | i
COc1ccc(C(=O)c2sc(Nc3ccccc3)nc2N)cc1OC | ? | ? | -98* | 15µM* | ?
O=C(NCc1ccccc1)C1Cc2c(-c3ccc4c(c3)OCO4)ccnc2O1 (stereo not drawn) | 0.41µM* | ? | 60 | 1.2µM* | 0.82µM*
CC(C)C(=O)c1cn(CC(=O)N2CCCc3ccccc32)c2ccccc12 | -12% | 6% | -2 | 5.2µM* | i
CCOC(=O)c1cnc2c(ccc3ccccc32)c1Nc1ccc(C(C)=O)cc1 | . | . | . | 16µM* | ?
COc1ccc(/C=N/n2cc(-c3ccccc3)nc2N)cc1 | -12% | -14% | 9 | 7.3µM* | 3.7µM*
CCOc1ccccc1N(CC(=O)NC1CCCC1)S(=O)(=O)c1ccc(C)cc1 | 0% | -13% | 0 | ? | i
Cc1cc(Br)ccc1NC(=O)COC(=O)c1ccccc1OCC(N)=O | . | . | . | i | ?
COC1=CC(=O)C(OC)=C(OC)C1=O | ? | -8% | -102* | ? | ?
O=C(NC1CCCCC1)c1noc2c1CCCCC2 | ? | 13% | -18 | ? | i
CCc1ccc(Nc2ncc3c(n2)CC(C)CC3=O)cc1 (stereo not drawn) | 22% | 26% | -4 | i | i
O=C1C2C3C=CC(C4CC34)C2C(=O)N1/N=C/c1ccc([N+](=O)[O-])o1 (stereo not drawn) | 2.6µM* | 2.6µM* | -98* | ? | 16µM*
CC(NC(=O)Cn1ncc(Cl)c(Cl)c1=O)C12CC3CC(CC(C3)C1)C2 (stereo not drawn) | 10µM* | 18µM* | -119* | ? | 6.5µM*
COC(=O)/C=C1\N/C(=N\c2nc(C)cc(C)n2)N(c2ccc(Cl)cc2)C1=O | 1% | -1% | . | i | i
COc1ccc(OC)c(CCNC(=O)c2cc3c(s2)-c2c(C)cccc2OC3)c1 | . | . | . | i | i
O=[N+]([O-])c1cc(/C=N/NC(=S)Nc2ccccc2Cl)ccc1Cl | ? | ? | -86* | ? | 18µM*
Cc1nn(C)c(Oc2ccccc2)c1CCNS(=O)(=O)c1ccc(Cl)cc1 | ? | -25% | ? | 18µM* | ?
